Test results reported in article PMC5700166.

Each sequence was assayed against T1, GST-Ap-NF-kB RHD (Exaiptasia pallida (Aiptasia), UniProt A0A913YAJ5 2-422) (assay: protein-binding microarray (PBM); PBM: ~300 nM protein, 6 mM HEPES pH 7.8, 80 mM KCl, 0.5 mM EDTA, 0.5 mM EGTA, 6% glycerol, 35 ng/ul poly-dIdC, 1% milk, 1 h, room temperature; Ap Aiptasia and Nv Nematostella (sea anemones) / Co Capsaspora / Aq Amphimedon (sponge) / Dm Drosophila / Hu human; RHD is the Rel homology domain; high values mean tight binding). Details: dsDNA, one strand shown.
T1 sequence: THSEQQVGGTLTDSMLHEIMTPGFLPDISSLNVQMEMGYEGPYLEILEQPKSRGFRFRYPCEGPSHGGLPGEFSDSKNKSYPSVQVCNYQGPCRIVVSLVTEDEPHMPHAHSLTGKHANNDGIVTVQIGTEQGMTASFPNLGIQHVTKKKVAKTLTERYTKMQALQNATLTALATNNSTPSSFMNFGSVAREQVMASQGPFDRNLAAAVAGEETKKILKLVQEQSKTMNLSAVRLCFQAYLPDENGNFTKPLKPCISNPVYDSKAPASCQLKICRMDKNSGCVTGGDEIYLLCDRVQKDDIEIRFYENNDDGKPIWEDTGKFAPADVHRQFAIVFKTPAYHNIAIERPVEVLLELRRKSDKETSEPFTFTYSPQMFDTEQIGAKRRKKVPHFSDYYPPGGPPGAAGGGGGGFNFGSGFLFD
With “CCGATTAACATCAAAATTCCACCTGATGTTAATCGGGTCTTGATTCGCTTGACGCTGCTG” the binding signal was 1.5 z-score. “CCGATTAACATCACCCCCCCCCGTGATGTTAATCGGGTCTTGATTCGCTTGACGCTGCTG” showed a binding signal of 7.33 z-score. “CCGATTAACATCAGCCCCCCCCATGATGTTAATCGGGTCTTGATTCGCTTGACGCTGCTG” gave a binding signal of 4.34 z-score. In the case of “CCGATTAACATCAGGGAACTCCATGATGTTAATCGGGTCTTGATTCGCTTGACGCTGCTG”, the binding signal is reported as 2.66 z-score. “CCGATTAACATCAGGGTTTTCCATGATGTTAATCGGGTCTTGATTCGCTTGACGCTGCTG” showed a binding signal of 2.55 z-score. For “CCGATTAACATCAGGGGCGGGAATGATGTTAATCGGGTCTTGATTCGCTTGACGCTGCTG”, the binding signal was 2.87 z-score. Work on “CCGATTAACATCAGGGGTTCCACTGATGTTAATCGGGTCTTGATTCGCTTGACGCTGCTG” yielded a binding signal of 2.77 z-score. Sequence “CCGATTAACATCAGGGAAGCCCATGATGTTAATCGGGTCTTGATTCGCTTGACGCTGCTG” has a binding signal of 1.18 z-score. In the case of “CCGATTAACATCAGGGACCTCCCTGATGTTAATCGGGTCTTGATTCGCTTGACGCTGCTG”, the binding signal is reported as 5.47 z-score. Work on “CCGATTAACATCACATGTTCCCCTGATGTTAATCGGGTCTTGATTCGCTTGACGCTGCTG” yielded a binding signal of 4.94 z-score. “CCGATTAACATCAAGCAACCCCCTGATGTTAATCGGGTCTTGATTCGCTTGACGCTGCTG” showed a binding signal of 5.23 z-score. Work on “CCGATTAACATCAAAAATTTACCTGATGTTAATCGGGTCTTGATTCGCTTGACGCTGCTG” yielded a binding signal of 1.32 z-score. “CCGATTAACATCAACAAAGTCCCTGATGTTAATCGGGTCTTGATTCGCTTGACGCTGCTG” gave a binding signal of 4.89 z-score. Sequence “CCGATTAACATCAGGGGAAGGACTGATGTTAATCGGGTCTTGATTCGCTTGACGCTGCTG” has a binding signal of 4.32 z-score. In the case of “CCGATTAACATCACGGGAATCCCTGATGTTAATCGGGTCTTGATTCGCTTGACGCTGCTG”, the binding signal is reported as 6.64 z-score. “CCGATTAACATCAGGAAAAACCCTGATGTTAATCGGGTCTTGATTCGCTTGACGCTGCTG” showed a binding signal of 4.35 z-score. “CCGATTAACATCAGAACATTCCCTGATGTTAATCGGGTCTTGATTCGCTTGACGCTGCTG” showed a binding signal of 2.94 z-score. “CCGATTAACATCAGGAAAACACCTGATGTTAATCGGGTCTTGATTCGCTTGACGCTGCTG” gave a binding signal of 2.56 z-score. With “CCGATTAACATCAGGGCAAACCCTGATGTTAATCGGGTCTTGATTCGCTTGACGCTGCTG” the binding signal was 1.34 z-score. In the case of “CCGATTAACATCAGGGGGATAGATGATGTTAATCGGGTCTTGATTCGCTTGACGCTGCTG”, the binding signal is reported as 4.85 z-score. Sequence “CCGATTAACATCACGGAAGTCCCTGATGTTAATCGGGTCTTGATTCGCTTGACGCTGCTG” has a binding signal of 5.31 z-score. In the case of “CCGATTAACATCAGGGAACGCCCTGATGTTAATCGGGTCTTGATTCGCTTGACGCTGCTG”, the binding signal is reported as 2.68 z-score. “CCGATTAACATCAGGTACTTCCATGATGTTAATCGGGTCTTGATTCGCTTGACGCTGCTG” gave a binding signal of 2.51 z-score. Sequence “CCGATTAACATCAGGTAATCACCTGATGTTAATCGGGTCTTGATTCGCTTGACGCTGCTG” has a binding signal of 1.18 z-score. “CCGATTAACATCAGGTAATTCCATGATGTTAATCGGGTCTTGATTCGCTTGACGCTGCTG” was tested, and the binding signal was 1.26 z-score. With “CCGATTAACATCAGGGATTCTCATGATGTTAATCGGGTCTTGATTCGCTTGACGCTGCTG” the binding signal was 2.96 z-score. In the case of “CCGATTAACATCAGGGAATTATATGATGTTAATCGGGTCTTGATTCGCTTGACGCTGCTG”, the binding signal is reported as 4.16 z-score. For “CCGATTAACATCACGAAAATCCCTGATGTTAATCGGGTCTTGATTCGCTTGACGCTGCTG”, the binding signal was 4.71 z-score. “CCGATTAACATCAAAAAAAGTCCTGATGTTAATCGGGTCTTGATTCGCTTGACGCTGCTG” showed a binding signal of 1.18 z-score. “CCGATTAACATCAACCACCCCCTTGATGTTAATCGGGTCTTGATTCGCTTGACGCTGCTG” showed a binding signal of 3.52 z-score. With “CCGATTAACATCAGGAATCCCTATGATGTTAATCGGGTCTTGATTCGCTTGACGCTGCTG” the binding signal was 2.79 z-score. Sequence “CCGATTAACATCAATACACCCCCTGATGTTAATCGGGTCTTGATTCGCTTGACGCTGCTG” has a binding signal of 3.75 z-score. With “CCGATTAACATCAGGGACTTACCTGATGTTAATCGGGTCTTGATTCGCTTGACGCTGCTG” the binding signal was 5.1 z-score. With “CCGATTAACATCAGGGCCCCCCCTGATGTTAATCGGGTCTTGATTCGCTTGACGCTGCTG” the binding signal was 6.57 z-score. With “CCGATTAACATCAGAGTCCCCCCTGATGTTAATCGGGTCTTGATTCGCTTGACGCTGCTG” the binding signal was 5.97 z-score. In the case of “CCGATTAACATCAGGAAATGCCCTGATGTTAATCGGGTCTTGATTCGCTTGACGCTGCTG”, the binding signal is reported as 1.98 z-score. For “CCGATTAACATCAGGAATAACCCTGATGTTAATCGGGTCTTGATTCGCTTGACGCTGCTG”, the binding signal was 1.87 z-score. “CCGATTAACATCAGGGACTCACCTGATGTTAATCGGGTCTTGATTCGCTTGACGCTGCTG” showed a binding signal of 3.77 z-score. “CCGATTAACATCACGGACTTCCCTGATGTTAATCGGGTCTTGATTCGCTTGACGCTGCTG” showed a binding signal of 2.56 z-score.
